Measurements reported in PubChem BioAssay.
Activity calls are given as the source filed them. Unless noted, the rule behind the calls is not given here.

Columns and labels:
[1] = anti-His antibody binders, primary screen, artefact control for SMM control protein annotation, biochemical, small-molecule microarray, 635 nm fluorescence (AID 1128); conditions: anti-His Alexa647 antibody binding, higher = more signal;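 note: score merges feature fluorescence with signal-to-noise for each printed compound spot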
[2] = system: Human papillomavirus type 1a E7 protein (residues 1-88); experiment: HPV1a E7 small-molecule binders, primary screen, biochemical, small-molecule microarray, residues 1-88, 635 nm (AID 1129); conditions: small-molecule microarray binding, fluorescence 635 nm; higher = more signal
[3] = biological target: Focal adhesion kinase 1 (Homo sapiens) (UniProt Q05397); experiment: small-molecule microarray binders of FAK, primary screen, biochemical, 635/667 nm fluorescence, BSA, DTT (AID 1130); conditions: PTK2 binding, 635 nm fluorescence, higher = more signal;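 note: composite of spot emission at 667 nm and signal to noise over triplicate slides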
Focal adhesion kinase 1 (Homo sapiens), sequence (Q05397 whole entry, looked up): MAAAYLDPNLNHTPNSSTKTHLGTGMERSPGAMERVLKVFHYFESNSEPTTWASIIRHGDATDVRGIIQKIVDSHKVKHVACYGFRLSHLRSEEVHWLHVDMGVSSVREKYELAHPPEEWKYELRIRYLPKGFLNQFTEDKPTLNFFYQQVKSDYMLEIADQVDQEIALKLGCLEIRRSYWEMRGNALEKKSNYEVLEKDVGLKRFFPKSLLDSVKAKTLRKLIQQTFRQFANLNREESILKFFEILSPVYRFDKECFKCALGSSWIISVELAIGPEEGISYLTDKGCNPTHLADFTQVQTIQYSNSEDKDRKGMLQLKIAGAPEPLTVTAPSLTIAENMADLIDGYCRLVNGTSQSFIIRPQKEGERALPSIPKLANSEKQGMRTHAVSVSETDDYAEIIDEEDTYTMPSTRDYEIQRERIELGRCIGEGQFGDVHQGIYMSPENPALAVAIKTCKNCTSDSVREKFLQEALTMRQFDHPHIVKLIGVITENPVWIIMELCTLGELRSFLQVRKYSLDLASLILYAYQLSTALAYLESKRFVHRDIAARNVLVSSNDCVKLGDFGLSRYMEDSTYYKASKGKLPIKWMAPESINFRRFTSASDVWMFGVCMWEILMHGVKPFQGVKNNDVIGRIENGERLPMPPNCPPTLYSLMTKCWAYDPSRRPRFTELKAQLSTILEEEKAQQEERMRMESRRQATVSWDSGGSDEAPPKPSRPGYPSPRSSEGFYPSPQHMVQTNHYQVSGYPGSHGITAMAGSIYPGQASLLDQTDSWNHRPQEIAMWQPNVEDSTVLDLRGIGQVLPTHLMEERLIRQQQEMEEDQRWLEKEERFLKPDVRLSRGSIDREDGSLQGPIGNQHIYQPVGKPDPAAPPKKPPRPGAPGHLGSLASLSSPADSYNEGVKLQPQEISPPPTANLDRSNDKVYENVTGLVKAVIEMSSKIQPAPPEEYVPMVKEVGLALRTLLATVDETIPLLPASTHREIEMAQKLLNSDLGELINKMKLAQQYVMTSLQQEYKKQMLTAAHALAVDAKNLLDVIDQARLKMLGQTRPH

[4] = system: Fibrinogen (Alexa647-labelled); experiment: fibrinogen binders on compound microarrays, profiling panel, artefact control for SMM control-protein annotation, biochemical, small-molecule microarray, 635/667 nm fluorescence (AID 1131); conditions: fibrinogen-A647 binding fluorescence, higher = more signal;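 note: z-score merges 667 nm fluorescence with per-spot signal-to-noise over triplicate slides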
[5] = biological target: Follistatin (Homo sapiens) (UniProt P19883); experiment: follistatin binders on small-molecule microarrays, primary screen, biochemical, small-molecule microarray, 635/667 nm fluorescence (AID 1132); conditions: FST binding, 635 nm fluorescence, higher = more signal
Follistatin (Homo sapiens), sequence (P19883 whole entry, looked up): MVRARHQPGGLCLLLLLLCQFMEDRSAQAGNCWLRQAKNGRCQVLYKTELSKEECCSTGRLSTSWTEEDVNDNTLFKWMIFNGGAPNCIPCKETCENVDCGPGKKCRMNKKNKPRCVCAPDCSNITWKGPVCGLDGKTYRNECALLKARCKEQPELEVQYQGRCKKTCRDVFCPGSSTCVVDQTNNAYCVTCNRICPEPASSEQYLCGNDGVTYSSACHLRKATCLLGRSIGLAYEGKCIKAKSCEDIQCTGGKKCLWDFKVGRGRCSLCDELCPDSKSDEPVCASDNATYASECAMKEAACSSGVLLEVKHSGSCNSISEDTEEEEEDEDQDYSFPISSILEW

[6] = biological target: Fibroblast growth factor 2 (Homo sapiens) (UniProt P09038); experiment: FGF2 binders on small-molecule microarrays, primary screen, biochemical, small-molecule microarray, 635/667 nm fluorescence (AID 1133); conditions: small-molecule microarray binding, FGF2, fluorescence 635/667; higher = more signal
Fibroblast growth factor 2 (Homo sapiens), sequence (P09038 whole entry, looked up): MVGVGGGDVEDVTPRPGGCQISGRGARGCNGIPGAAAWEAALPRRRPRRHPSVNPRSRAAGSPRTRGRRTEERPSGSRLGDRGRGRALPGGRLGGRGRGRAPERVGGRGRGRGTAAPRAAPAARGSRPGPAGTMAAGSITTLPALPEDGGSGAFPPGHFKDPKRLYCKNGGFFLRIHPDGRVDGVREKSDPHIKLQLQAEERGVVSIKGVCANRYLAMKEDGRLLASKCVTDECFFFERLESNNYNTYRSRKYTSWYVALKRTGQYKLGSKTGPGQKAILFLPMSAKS

[7] = mitochondrial membrane potential change in A549 cells, profiling panel, cell-based, JC-1 fluorescence, basal, 24 h, 100 nL (AID 1138); conditions: higher = more signal;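 note: A549 lung adenocarcinoma cells under basal conditions with no added stimulus; test concentration not given here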
Lefty1 = Lefty1 binders on small-molecule microarrays, primary screen, biochemical, small-molecule microarray, 635/667 nm fluorescence (AID 1139); conditions: small-molecule microarray binding, fluorescence 635/667; higher = more signal
[8] = system: wheat germ agglutinin (Triticum aestivum), Alexa647-labelled; experiment: wheat germ agglutinin binders on compound microarrays, profiling panel, artefact control for SMM control-protein annotation, biochemical, small-molecule microarray, 635/667 nm fluorescence (AID 1140); conditions: WGA-A647 binding, 635 nm fluorescence, higher = more signal;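 note: score merges 667 nm feature emission with signal to noise over triplicate slides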
[9] = biological target: Luciferin 4-monooxygenase (Photinus pyralis) (UniProt P08659); experiment: firefly luciferase enzyme inhibitors, primary screen, biochemical, luminescence, purified enzyme, 2006 set (AID 1141); conditions: SteadyGlo luminescence, 30 min, higher = more signal, called active from +8 up or from −8 down;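 note: cell-free assay with purified firefly luciferase at 100 ng per well in PBS; test concentration not given here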
Luciferin 4-monooxygenase (Photinus pyralis), sequence (P08659 whole entry, looked up): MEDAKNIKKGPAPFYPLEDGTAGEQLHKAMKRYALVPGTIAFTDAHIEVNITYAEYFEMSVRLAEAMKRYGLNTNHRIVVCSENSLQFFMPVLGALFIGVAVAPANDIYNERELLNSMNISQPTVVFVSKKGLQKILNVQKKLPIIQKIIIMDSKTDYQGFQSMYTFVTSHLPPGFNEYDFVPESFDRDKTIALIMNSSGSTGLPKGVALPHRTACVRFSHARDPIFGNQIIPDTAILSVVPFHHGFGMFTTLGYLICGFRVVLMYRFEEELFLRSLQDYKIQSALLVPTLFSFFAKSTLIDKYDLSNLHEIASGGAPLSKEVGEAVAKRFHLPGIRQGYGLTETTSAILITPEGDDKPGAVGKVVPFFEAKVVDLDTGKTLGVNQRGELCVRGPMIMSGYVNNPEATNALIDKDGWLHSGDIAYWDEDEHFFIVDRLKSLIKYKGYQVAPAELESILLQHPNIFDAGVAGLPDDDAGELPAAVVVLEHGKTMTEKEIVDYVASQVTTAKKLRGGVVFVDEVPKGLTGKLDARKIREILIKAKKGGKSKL

[10] = system: Wnt5a (protein binding on small-molecule microarray); experiment: Wnt5a binders on small-molecule microarray, primary screen, biophysical, 635/667 nm fluorescence (AID 1142); conditions: 635 nm fluorescence, higher = more signal;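 note: fluorescence read at 667 nm with signal to noise per printed feature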
[11] = cell viability in Huh7 cells, primary screen, cytotoxicity control for HCV replication inhibitor project, CellTiter-Glo luminescence, basal, 48 h (AID 1143); conditions: Huh7 HCV replicon, higher = more signal, called active from +8 up or from −8 down;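 note: Huh7 hepatoma cells carrying a hepatitis C replication reporter with no stimulus; test concentration not given here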
[12] = P. aeruginosa biofilm formation inhibitors, primary screen, PAO1 strain, BacTiter-Glo luminescence, LB-PBS (AID 1144); conditions: 12 h, higher = more signal
[13] = CREB reporter modulators without forskolin, primary screen, cell-based, PC12, CRE-LacZ reporter, unstimulated (AID 1145); conditions: no forskolin, luminescence, 4.5 h, higher = more signal, called active from +8 up or from −8 down
[14] = CREB reporter modulators under forskolin, primary screen, cell-based, PC12, CRE-LacZ reporter, forskolin-stimulated (AID 1146); conditions: luminescence, 4.5 h, higher = more signal, called active from +8 up or from −8 down;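 note: PC12 cells with 6xCRE LacZ reporter stimulated by forskolin 10 µM; beta-galactosidase reporter signal reflecting CREB driven transcription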
[15] = biological target: Streptavidin (Streptomyces avidinii) (UniProt P22629); experiment: streptavidin binders on small-molecule microarray, primary screen, artefact control for SMM compound annotation, biophysical, 635/667 nm fluorescence (AID 1147); conditions: streptavidin binding, higher = more signal;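 note: signal reflects streptavidin binding to arrayed compounds as a control protein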
Streptavidin (Streptomyces avidinii), sequence (P22629 whole entry, looked up): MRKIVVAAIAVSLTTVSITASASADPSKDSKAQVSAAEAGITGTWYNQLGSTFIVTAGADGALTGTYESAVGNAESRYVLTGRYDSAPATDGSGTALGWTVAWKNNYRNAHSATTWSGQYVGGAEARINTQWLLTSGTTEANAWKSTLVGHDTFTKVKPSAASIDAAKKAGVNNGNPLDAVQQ

[16] = small-molecule binders of probe aInhba, primary screen, biochemical, small-molecule microarray, 635/667 nm fluorescence (AID 1148); conditions: higher = more signal;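 note: score merges 667nm spot fluorescence with signal-to-noise for antibody binding to printed compounds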
Torsin-1A (Homo sapiens) [17] = biological target: Torsin-1A (Homo sapiens) (UniProt O14656); experiment: torsin A binders from cell lysate, primary screen, small-molecule microarray, wild-type, 635/667 nm (AID 1149); conditions: COS7 hTOR1A-WT lysate, 635 nm fluorescence, higher = more signal
Torsin-1A (Homo sapiens), sequence (O14656 whole entry, looked up): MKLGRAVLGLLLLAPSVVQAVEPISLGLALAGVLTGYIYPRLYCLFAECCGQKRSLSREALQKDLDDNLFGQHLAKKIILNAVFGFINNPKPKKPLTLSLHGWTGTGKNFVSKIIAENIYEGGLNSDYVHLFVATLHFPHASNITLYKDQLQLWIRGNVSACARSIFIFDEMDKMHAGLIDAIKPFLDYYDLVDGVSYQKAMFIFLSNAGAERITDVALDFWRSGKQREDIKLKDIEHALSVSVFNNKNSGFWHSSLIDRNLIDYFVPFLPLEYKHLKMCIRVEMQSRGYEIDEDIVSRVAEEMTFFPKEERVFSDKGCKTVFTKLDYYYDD

Torsin-1A (Homo sapiens) [18] = biological target: Torsin-1A (Homo sapiens) (UniProt O14656); experiment: small-molecule binders of mutant TOR1A in lysate, primary screen, cell lysate, small-molecule microarray, COS7 lysate, 635/667 nm fluorescence (AID 1150); conditions: COS7 hTOR1A mutant lysate, 635 nm fluorescence, higher = more signal;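 note: score pools 667 nm emission and signal to noise measuring lysate protein binding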
[19] = system: Sonic hedgehog protein (Shh); experiment: small-molecule binders of Shh protein, primary screen, biochemical, small-molecule microarray, 635/667 nm fluorescence (AID 1151); conditions: small-molecule microarray binding, 635 nm fluorescence; higher = more signal;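 note: Shh protein binding to compounds spotted on small-molecule microarray slides; score combines spot fluorescence intensity with signal-to-noise across triplicate slides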

Row | SMILES | composite z-score [1] | composite z-score [2] | composite z-score [3] | composite z-score [4] | composite z-score [5] | composite z-score [6] | z-score [7] | composite z-score (Lefty1) | composite z-score [8] | z-score [9] | composite z-score [10] | z-score [11] | z-score [12] | z-score [13] | z-score [14] | composite z-score [15] | composite z-score [16] | composite z-score (Torsin-1A (Homo sapiens) [17]) | composite z-score (Torsin-1A (Homo sapiens) [18]) | composite z-score [19]
1 | CC(C)NC(=O)[C@@H]1c2ccccc2C(=O)N(Cc2ccccc2C(F)(F)F)[C@H]1c1ccc(CO)cc1 | -0.403 | -0.358 | -0.156 | -0.55 | 0.471 | 0.232 | -0.18 | -1.5 | 0.145 | 0.681 (inactive) | -0.0854 | -2.26 (inactive) | -0.949 (inactive) | -0.179 (inactive) | 1.71 (inactive) | -0.962 | -0.169 | -0.371 | 0.0029 | -0.214
2 | CC(C)N1C(=O)C[C@@](C(=O)NCCN2CCOCC2)(c2ccc([N+](=O)[O-])cc2)[C@H]1c1ccc(CO)cc1 | 2.67 | -0.886 | -0.455 | -0.591 | 0.178 | -0.588 | -0.143 | -0.516 | 0.869 | 1.42 (inactive) | -0.182 | -2.94 (inactive) | -1.4 (inactive) | -0.295 (inactive) | 0.668 (inactive) | -0.919 | -0.154 | -2.27 | 1.04 | -1.1
3 | C=C(CCCC)/C(=C/C[C@H](OC(C)=O)c1cccc(OCCO)c1)c1cnc2ccccc2c1 | -0.966 | -0.263 | -0.494 | -0.785 | 0.389 | -0.183 | 2.35 | 0.177 | 0.324 | -1.29 (inactive) | 0.0596 | -0.717 (inactive) | 0.768 (inactive) | 7.36 (inactive) | -0.134 (inactive) | 0.247 | -0.208 | -0.268 | -0.348 | 0.477
4 | COc1cc(CO)cc(I)c1O[C@H]1C=C(C(=O)NCCO)C[C@@H]2O[C@H]12 | 0.426 | 1.22 | 0.572 | 0.4 | 1.52 | 2.13 | -0.976 | 1.37 | 0.308 | 0.847 (inactive) | 0.815 | -4.18 (inactive) | -0.583 (inactive) | 3.65 (inactive) | 3.07 (inactive) | 0.717 | -0.0589 | 1.58 | 0.125 | 1.59
5 | COc1ccc(C(=O)Nc2ccc(CN3C(=O)[C@@]4(O[C@@H](CCn5cc(CCO)nn5)[C@H]([Si](C)(C)c5ccc(OC)cc5)[C@H]4C)c4ccccc43)cc2)cc1 | 1.17 | 1.17 | 0.749 | 0.874 | 1.35 | 1.21 | -0.326 | 1.1 | 0.522 | -0.162 (inactive) | 0.236 | -7.97 (inactive) | 0.173 (inactive) | 6.94 (inactive) | -0.632 (inactive) | 0.421 | -0.0791 | 0.671 | 0.411 | 1.4
